# Records with an inconclusive call do not appear. Activity calls are given as the source filed them. The call rests on the fitted dose curve; in most records, active means well fitted curve in the direction sought with a large enough effect; inconclusive means small, poorly fitted or top-dose-only effect, or effect the other way, or another doubt; inactive means no such curve, though single readings can be large or run the other way.
# Assay: Secondary Assay for lipid storage modulators: Hela cell LDSA assay for probe SAR
# Details: HeLa lipid droplet accumulation, BODIPY 493/503 cytometry, oleate-fed
# From the text: NIH Molecular Libraries Probe Production Centers Network [MLPCN] NIH Chemical Genomics Center [NCGC] MLPCN Grant: 1 R03 MH085686-01 Assay Submitter (PI): Beller, Mathias; Max-Planck-Institut fur Biophysikalische Chemie NCGC Assay Overview: Storing lipids as a reservoir for energy or the anabolism of elementary metabolites is a common feature of probably all cells and is conserved from bacteria to humans. The universal cellular lipid storage organelle is the so-called lipid storage droplet (LD). Although ubiquitous, LDs share a simple structure composed of a hydrophobic core that harbors the storage lipids, which is shielded by a droplet-specific phospholipid monolayer to which proteins are attached. The current model of LD biogenesis involves an incorporation of the lipid core into the membrane leaflets of the endoplasmic reticulum (ER) followed by a subsequent budding-like maturation of a LD, which ultimately pinches off. […]
# NCGC Assay Protocol Summary: The assay was performed with Hela cells, using an oleic acid feeding protocol similar to the S3 assay. […] Fluorescence was detected by excitation of the fluorophores with a 488-nm laser on an Acumen Explorer (TTP Lab Tech). […] Cells were detected using channel 3 (575-640 nm) with 5-um width and 100-um depth filters. The ratio of the number of objects in PMT channel 2 over the number of objects in PMT channel 3 was also calculated. […]
smiles,measurement,value
CCC/C=C/C/C=C/C=C/C=N/NN=O,Potency,11.2 nM (active)

# — PubChem BioAssay AID488900 (National Center for Advancing Translational Sciences (NCATS), 2010)
